# Screening results: PubChem, several laboratories
# Yp Topo-I inh = Yersinia pestis topoisomerase I inhibitors, primary screen, biochemical, cleavage product accumulation, plate reader, single point; Y. pestis Topo-I cleavage product accumulation; DNA topoisomerase I (Yersinia pestis CO92); activity, % at 10 µM; 360,000 tested, 0.064% active; in the data active = activity above about 50%, passing the limit was not always enough
# PrPC TRFRET = inhibitors of human cell surface prion protein PrPC, primary screen, cell-based, TR-FRET; Major prion protein (Homo sapiens), P04156; TR-FRET read-out; inhibition, % at 13.8 µM; 370,000 tested, 0.43% active; AID 720596, 2013; in the data active = inhibition above about 24%; also: 0% = median of the test wells and 100% = reference compound wells
# GDH-TPI inh = GDH-TPI coupling enzyme inhibitors, primary screen, artefact control for M. tuberculosis FBA inhibitor project, biochemical, absorbance, full deck. GDH-TPI coupled enzyme counterscreen, NADH absorbance. inhibition, % at 4.8 µM. 360,000 tested, 1.2% active. AID 588335, 2011; in the data active = inhibition above about 30%;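 also: 0% = DMSO wells and 100% = wells lacking the enzyme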
# TcdB inh = TcdB glycohydrolase inhibitors, primary screen, biochemical, single point, plate reader; Toxin B (Clostridioides difficile), P18177; TcdB glycohydrolase enzymatic assay; inhibition, % at 9.99 µM; 350,000 tested, 0.24% active; AID 652162, 2013; in the data active = inhibition above about 10%
# Mtb FBA inh = Mtb FBA enzyme inhibitors, primary screen, biochemical, fluorescence, strain H37Rv; inhibition, % at 1 µM; Fructose-bisphosphate aldolase (Mycobacterium tuberculosis (strain ATCC 25618 / H37Rv)), …; 360,000 tested, 2.3% active; purified M. tuberculosis FBA, fluorescence read-out; in the data active = inhibition above about 27%;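 also: 0% = vehicle and 100% = reference inhibitor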
# Target sequence (P9WQA3 whole entry, looked up): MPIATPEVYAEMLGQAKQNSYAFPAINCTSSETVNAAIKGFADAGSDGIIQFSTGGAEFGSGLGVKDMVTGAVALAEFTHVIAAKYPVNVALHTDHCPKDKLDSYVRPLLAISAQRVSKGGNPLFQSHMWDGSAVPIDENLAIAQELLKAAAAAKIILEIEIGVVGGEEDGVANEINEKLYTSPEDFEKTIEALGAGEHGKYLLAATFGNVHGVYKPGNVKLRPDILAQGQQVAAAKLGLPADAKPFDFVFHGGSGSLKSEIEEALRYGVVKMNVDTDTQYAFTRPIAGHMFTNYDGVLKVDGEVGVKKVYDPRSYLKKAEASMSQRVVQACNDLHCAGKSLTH
# Starred values were filed as active, the others as inactive; x = no result shown; + = active, no number. Rows were chosen to be rich in hits. Some 3.2% of all compounds tested hit in one or more screens of this group.
SMILES,Yp Topo-I inh,PrPC TRFRET,GDH-TPI inh,TcdB inh,Mtb FBA inh
CO[C@H]1CN(C)C(=O)c2cc(NS(C)(=O)=O)ccc2OC[C@H](C)N(C)C[C@@H]1C,x,x,x,-1.8,x
COC1=C/C(=C/c2c(N)n3c(nc2=O)sc2cc(S(C)(=O)=O)ccc23)C=CC1=O,-1.6,0.7,51.9*,1.2,-4.6
CCN1[C@H](C(=O)N(C)C)[C@@H](CO)[C@@H]2Cn3c(ccc(/C=C/c4ccccc4)c3=O)[C@@H]21,x,x,x,0.5,x
COc1ccc(C2CC(c3cccc(Cl)c3)=NN2c2ccc(S(N)(=O)=O)cc2)cc1 (stereo unspecified),22.2,-3.1,18.8,0.0,141.1*
Cc1ccc(C)c(SCC(=O)OC/C(O)=C(\C#N)c2nc3ccccc3[nH]2)c1,35.5,13.3,10.0,0.9,2.0
CCCNC(=O)N1CC2(CCN(C(=O)C3CC3)CC2)c2c([nH]c3cc(OC)ccc23)[C@@H]1CO,x,x,x,1.2,x
O=C(N/N=C/C=C/c1ccccc1)c1cnccn1,-8.3,-15.9,48.3*,x,-4.5
O=C(NC1CC1)c1ccc2c(c1)N(Cc1ccccc1)CCS2,6.0,-4.6,3.5,0.8,161.0*
COc1cc(/C=N/NC(=S)NCCc2ccccc2)cc(OC)c1OC,-10.7,6.1,40.8*,-0.2,0.7
O=C(Nc1cccnc1)c1cccs1,-0.1,x,1.4,1.0,-0.1
COc1ccc(C)c2sc(N(CCN(C)C)C(=O)/C=C/c3cccs3)nc12,13.5,-9.8,30.8*,0.9,-0.2
Cc1cc(O)c2c(c1)C(=O)C13C(=C2O)C(=O)[C@H]2[C@@H](O)[C@@H]1[C@H]1[C@H](O)[C@@H]3C(=O)C3=C(O)c4c(O)cc(C)cc4C(=O)C312 (stereo partly specified),402.9*,x,38.2*,x,-17.8
COc1ccc2oc(=O)c(C(=O)Nc3ccccc3O)cc2c1,4.3,-21.3,-0.3,1.5,-8.2
CCOC(=O)C1CCN(C(=O)c2cc(-c3ccncc3)nc3ccccc23)CC1,1.9,-6.5,2.2,1.8,1.2
CNC[C@@H]1Oc2ccc(N(C)C)cc2CC(=O)N([C@H](C)CO)C[C@H]1C,x,x,x,-4.3,x
COc1ccc(C(=O)NCC(=O)N/N=C/C(C)=C/c2ccco2)cc1OC,-0.1,-13.9,41.1*,x,-1.7
O=C(NN=Cc1ccc(N(CCCl)CCCl)cc1)c1cc(=O)[nH]c(=O)[nH]1,-0.6,0.4,49.6*,-3.4,-2.6
COc1ccc(-c2ccc(C(=O)NCc3ccc(F)c(F)c3)c3occc23)c(C)c1,31.1,2.6,3.6,0.8,10.5
O=C(C[C@H]1C[C@@H]2c3cc(NC(=O)C4CCC4)ccc3O[C@@H]2[C@@H](CO)O1)NCc1cc(F)ccc1F,x,x,x,-0.9,x
Cc1c(O)c(CN2CCCCC2)cc2c3c(c(=O)oc12)CCC3,3.6,-3.9,22.2,x,+
C1CCCN(c2nc3nonc3nc2N2CCCCCC2)CC1,-1.0,-3.3,6.2,1.1,4.0
COCCn1c(-c2cccs2)nc2nc3ccccc3nc21,-5.5,-40.5,19.2,0.0,+
CCC1CCCCN1S(=O)(=O)c1ccc(C(=O)Nc2nnc(-c3cccs3)o2)cc1 (stereo unspecified),8.4,x,67.6*,x,2.2
O=C(C1CC1)N1CCCCN2[C@H](C1)[C@@H](c1ccc(C#CC3(O)CCCC3)cc1)[C@@H]2CO,x,x,x,-2.1,x
Cc1ccc(/C=N/Nc2cn[nH]c(=O)n2)o1,-4.8,-3.1,32.6*,0.0,-2.7
SMILES,Yp Topo-I inh,PrPC TRFRET,GDH-TPI inh,TcdB inh,Mtb FBA inh
CN1C(=O)NC(c2ccc(O)cc2)C(C(=O)c2cccs2)C1(O)C(F)(F)F (stereo unspecified),6.7,4.0,43.4*,2.5,-3.6
Oc1ccc(C2C=C(c3ccc(F)cc3)Nc3ncnn32)cc1 (stereo unspecified),-11.4,-3.8,13.9,2.7,3.1
Cc1ccc(NC(=O)C(=O)NCc2ccc(/C=C(/C#N)C(=O)NCc3cccnc3)o2)cc1C,16.4,3.3,33.7*,x,0.4
Cc1ccc(NC(=O)Cn2c(=O)c(C)nc3ccccc32)cc1,2.9,-5.0,-1.9,0.3,2.1
Cc1ccnc(NC(=O)/C=C/c2cccs2)c1,-2.6,-3.9,30.7*,x,6.4
Nc1c(C(=O)Nc2ccccc2)c2nc3ccccc3nc2n1CCCN1CCOCC1,8.6,4.6,11.7,-0.5,5.4
CCOC(=O)Nc1ccc2c(CN3C(=O)NC(CC)(CC)C3=O)cc(=O)oc2c1,x,-11.6,x,x,x
CC(C)OC(=O)C(=O)NNc1ccccc1,0.5,15.5,1.3,14.8*,4.4
O=C(O)CC(NNC(=O)c1ccccc1)C(=O)Nc1ccc([N+](=O)[O-])cc1 (stereo unspecified),-10.9,-3.8,31.4*,0.0,6.1
CC(=O)N(C)C[C@H]1Oc2cc(C#Cc3ccccn3)ccc2S(=O)(=O)N([C@@H](C)CO)C[C@H]1C,x,x,x,-0.1,x
Cc1cccc(C)c1NC(=O)/C(C#N)=C/c1cccs1,7.7,-1.8,42.2*,x,2.9
CNC[C@H]1OCCCC[C@@H](C)Oc2ccc(NC(=O)Nc3ccc4c(c3)OCO4)cc2C(=O)N([C@@H](C)CO)C[C@H]1C,x,x,x,0.2,x
CC1CC(C)CN(S(=O)(=O)c2ccc(C(=O)Nc3nnc(-c4cccs4)o3)cc2)C1 (stereo unspecified),5.1,-4.3,1.7,x,0.6
CCOC(=O)C1=C(C)Nc2nc(SC)nn2C1c1ccc(C(=O)OC)cc1 (stereo unspecified),-7.4,x,-0.3,x,-1.9
COc1ccc(-c2nnc(NC(=O)c3ccco3)s2)cc1,-9.0,-1.6,45.4*,1.6,1.0
CC(Oc1ccc2c(-c3ccccc3)cc(=O)oc2c1)C(=O)N1CCOCC1 (stereo unspecified),3.6,-9.6,20.0,-0.4,-1.9
CC(=O)N1CC(=O)N2[C@H](C1)[C@@H](c1ccc(-c3cccc(C(=O)N(C)C)c3)cc1)[C@@H]2CO,x,x,x,0.3,x
CC(=O)N(C)c1ccc(N=Nc2c(C)[nH]n(-c3ccccc3)c2=O)cc1,8.6,-9.1,-2.8,0.3,1.5
Cc1c(OCc2nn[nH]n2)ccc2c3c(c(=O)oc12)CCCC3,14.8,-0.4,7.0,x,124.4*
COc1ccc2c(COC(=O)c3cccc(S(=O)(=O)NCC(C)C)c3)cc(=O)oc2c1,19.3,4.0,0.4,2.7,41.6*
CN(C)c1ccc(C(=O)N=c2sccn2C)cc1[N+](=O)[O-],2.1,-0.1,38.4*,-0.5,-4.0
CCOC(=O)c1c(-c2ccccc2)cn2ccccc12,16.4,-4.9,10.6,x,168.2*
O=c1oc2ccccc2c2c1SC(C(F)(F)F)C2 (stereo unspecified),11.8,-7.5,12.0,x,+
C[C@@H]1CN([C@@H](C)CO)C(=O)c2cc(C#CC3CC3)cnc2O[C@@H]1CN(C)Cc1ccccn1,x,x,x,-1.4,x
COc1ccc2oc(C(=O)OCC(=O)N3CCN(S(=O)(=O)c4ccccc4)CC3)c(C)c2c1,7.4,1.6,-0.7,-0.5,26.2
CC1(C)Cc2c(C#N)c(SCc3ccccc3)nc(N3CCOCC3)c2CO1,13.1,3.1,75.0*,x,-5.8
